Source: PubChem (National Center for Advancing Translational Sciences (NCATS))
POLK inh = DNA polymerase kappa (human) inhibition; Q9UBT6; purified Pol kappa, fluorescent DNA synthesis assay, 10 min; Potency, µM (highest dose often 107 µM), for the others: at the highest dose activity, negative = inhibition, usual class: inhibitors; actives 0.53% (n = 400,000); AID 588579; also: % is scaled to controls: 0 for no effect and ±100 for the full control effect
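Kinetic fluorescence readout at 0 and 10 min followed reaction start with substrate at 50 nM final. Beforehand, enzyme (10 nM Pol kappa) stood 15 min with compound at room temperature; buffer-only wells were negative controls.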
FEN1 inhibitor = blocks human flap endonuclease 1. P39748. Recombinant FEN1 flap cleavage, fluorescence, 15 min. Potency, µM (titrated, usually from 114 µM), for the others: at the highest dose activity change, negative = inhibition, actives largely listed as inhibitors. actives 0.35% (n = 390,000). AID 588795; also: % is scaled to controls: 0 for no effect and ±100 for the full control effect; nearly all actives have a fitted effect of over 65% in size
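FEN1 at 10 nM preincubated with compounds 15 min at room temperature, then flap DNA substrate added at 50 nM final. Signal read at 0 and 15 min; concentration-response fitted with four-parameter Hill equation.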
WRN inhibitor = inhibitors of human WRN helicase; WRN helicase unwinding, fluorescent forked duplex, kinetic; Potency, µM (titrated, usually from 114 µM), for inactives: at the top dose activity change, negative = inhibition, hits mostly inhibitors; actives 0.46% (n = 360,000); AID 651768; Q14191; also: % is scaled to controls: 0 for no effect and ±100 for the full control effect; nearly all actives have a fitted effect of over 55% in size
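Fluorescence dequenching readout, ex 525 nm/em 598 nm, kinetic mode: forked duplex DNA (100 nM final) with adjacent fluorophore and quencher unwound by WRN (20 nM final) with 2 mM ATP. Compound preincubation 15 min, room temperature.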
POLI inh = blocks human DNA polymerase iota activity | Q9UNA4 | Pol iota fluorescent replication assay, 10 min | Potency, µM (highest dose often 115 µM), for the others: at the top dose activity, negative = inhibition, usual class: inhibitors | actives 1% (n = 390,000)
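Pol iota at 10 nM preincubated 15 min with compounds at room temperature; reaction started with fluorescent substrate, 50 nM final. Fluorescence read kinetically at 0 and 10 min; buffer-only wells as negative control.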
POLB inh = blocks human DNA polymerase beta activity | P06746 | AID 485314 | Potency, µM (series often up to 114 µM), for the others: top-dose activity change, negative = inhibition, most hits filed as inhibitors | actives 1.3% (n = 340,000) | Pol beta primer extension/strand displacement, fluorescence kinetic; also: % is scaled to controls: 0 for no effect and ±100 for the full control effect
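Values derive from four-parameter Hill fits of normalized kinetic data: reads at 0 and 10 min following addition of 50 nM substrate to 10 nM Pol beta preincubated 15 min with compound.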
Pol eta inh = DNA polymerase eta (human) inhibition; Q9Y253; recombinant Pol eta, fluorescent DNA replication assay; Potency, µM (doses to about 114 µM), for inactives: top-dose activity change, negative = inhibition, most hits filed as inhibitors; actives 1.2% (n = 390,000); AID 588591; also: % is scaled to controls: 0 for no effect and ±100 for the full control effect
Target sequence (Q9Y253 whole entry, looked up): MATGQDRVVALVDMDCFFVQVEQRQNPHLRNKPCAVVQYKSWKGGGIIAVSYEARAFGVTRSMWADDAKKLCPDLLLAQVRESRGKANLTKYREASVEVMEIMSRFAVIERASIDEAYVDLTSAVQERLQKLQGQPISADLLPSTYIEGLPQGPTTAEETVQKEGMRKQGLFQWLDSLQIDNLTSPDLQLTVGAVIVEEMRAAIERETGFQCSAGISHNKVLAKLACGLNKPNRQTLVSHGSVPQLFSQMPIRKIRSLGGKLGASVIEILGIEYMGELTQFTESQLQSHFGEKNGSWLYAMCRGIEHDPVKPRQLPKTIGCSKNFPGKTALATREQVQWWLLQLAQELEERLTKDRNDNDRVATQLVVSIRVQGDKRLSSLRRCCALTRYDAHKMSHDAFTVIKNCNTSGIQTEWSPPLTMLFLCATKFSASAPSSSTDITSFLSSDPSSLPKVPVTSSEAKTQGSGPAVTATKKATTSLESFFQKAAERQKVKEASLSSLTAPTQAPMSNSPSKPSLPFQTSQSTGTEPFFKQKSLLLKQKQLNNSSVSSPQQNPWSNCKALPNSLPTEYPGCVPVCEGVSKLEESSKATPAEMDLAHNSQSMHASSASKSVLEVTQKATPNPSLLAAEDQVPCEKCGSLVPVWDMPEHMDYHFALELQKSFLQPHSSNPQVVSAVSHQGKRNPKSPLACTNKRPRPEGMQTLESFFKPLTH
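Fluorescent replication assay: 50 nM final substrate added after a 15 min room-temperature compound preincubation with 10 nM enzyme. Signal taken at 0 min and again at 10 min.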
* marks the source's active call; other numbers are inactive results; u = inconclusive; x = not tested or not shown; ! = not confirmed by another sample; [ ] = another dose, or the depositor's remark. Hits are enriched below; roughly 2.4% of the tested compounds scored in any of these assays. Calls follow the shape of the dose curve; as a rule, active = well fitted curve in the direction sought with a large enough effect; inconclusive = small, poorly fitted or top-dose-only effect, or another doubt; inactive = no such curve, though single readings can be large; an effect the other way counts as inactive or inconclusive. Potency is read from the fitted curve at half-maximal effect.

SMILES	POLK inh	FEN1 inhibitor	WRN inhibitor	POLI inh	POLB inh	Pol eta inh
COc1ccc(/C=C(\C)C(=O)NO)cc1	6.1%	0.9%	x	18.8%	x	x
CCCCCC(=O)Cc1cc(O)cc(O)c1C(=O)Oc1cc(CC(=O)CCCCC)c(C(=O)O)c(OC)c1	-11.2%[60.1 µM]	x	x	x	x	x
CCc1ccccc1NC(=O)Cn1nnc(C(=O)NCc2ccccc2Cl)c1N	u	15.9%	x	89.1µM*	70.8µM*	-15.4%
COc1ccc(C2=C(C)C(N3CCC(C(=O)Nc4ccc(F)cc4C)CC3)=NS2(=O)=O)cc1	-8.1%	9.3%	x	u	u	x
CCCc1nc2sc3c(N4CCC(C)CC4)ncnc3c2c2c1CCCC2	-4.3%	1.6%	x	8.0%	-2.5%	-21.4%
CCC1C(=O)CC2CCN3C(=O)CCC1C23 (stereo unspecified)	4.7%	-12.5%	x	18.1%	x	x
CN(C)CCNc1cc(N2CCN(C)CC2)ncn1	-20.6%	-1.1%	x	-5.0%	x	x
Clc1ccc(CN(Cc2ccccc2)C(c2cccs2)c2nnnn2C2CCCC2)cc1 (stereo unspecified)	-11.7%	4.7%	-4.7%	-5.0%	6.5%	-9.5%
Cn1c2ccccc2c(=O)c2c(=O)n(C3CCCCC3)c(-c3ccco3)nc21	-6.1%	-4.6%	-9.7%	-14.4%	-10.3%	-0.6%
Cc1noc(-c2ccc(N3CCCCC3C)c([N+](=O)[O-])c2)n1 (stereo unspecified)	-11.6%	5.2%	x	-11.9%	39.8µM*	-18.5%
CN(/C=C/C(=C/C=[N+](C)c1ccccc1)OCCCS(=O)(=O)[O-])c1ccccc1	u	-10.3%	-27.6%	u	28.2µM*	u
COc1ccc(-c2ccc(CCC(=O)O)n2NC(N)=O)cc1	-9.3%	2.2%	-5.3%	2.5%	6.4%	-4.5%
O=C(/C=C/c1cccnc1)c1cc(F)ccc1O	15.0%	-5.4%	2.0%	38.2%	27.2%	-5.0%
CC(=O)NC1=CC(=O)c2nonc2C1=O	u	-53.3%	x	-84.4%	x	x
Cc1ccc2nc(-c3ccc(NC(=O)c4ccco4)cc3)[nH]c2c1	-28.5%	u	-30.9%	u	25.1µM*	u
CC(C)(C)n1ncc2c(=O)n(Cc3c(F)ccc(F)c3Cl)cnc21	-18.2%	-7.2%	x	7.1%	x	x
COc1ccc(C2Nc3ccccc3C(=O)N2Cc2ccco2)cc1COc1c(C)cccc1C (stereo unspecified)	-15.6%	-13.1%	x	25.1µM*	x	x
COC(=O)C1=C(C)N(Cc2ccccc2)C(=O)/C1=C\c1ccco1	u	6.7%	-9.2%[11.6 µM]	50.1µM*	-29.9%	-20.6%
O=C(OCCF)N1CCN(/[N+]([O-])=N/Oc2ccc([N+](=O)[O-])cc2[N+](=O)[O-])CC1	-5.7%	u	x	-12.7%	x	x
CCn1c(C)c(C)c2cc(C(=O)NCCCN3CCCCCC3)ccc21	-12.0%	7.3%	-1.5%[11.6 µM]	89.1µM*	5.1%	-6.4%
CC[C@@]1(O)C[C@H](O[C@H]2C[C@@H](N(C)C)[C@@H](O[C@H]3C[C@@H](O)[C@@H](O[C@H]4CCC(=O)[C@@H](C)O4)[C@@H](C)O3)[C@@H](C)O2)c2c(cc3c(c2O)C(=O)c2c(O)cccc2C3=O)[C@H]1C(=O)OC	4.47µM*	x	x	x	x	x
O=c1ccc(C(F)(F)F)cn1Cc1cc(=O)n2cc(Br)ccc2n1	u	-11.2%	-6.4%	u	12.6µM*	-1.7%
O=C(NCc1ccco1)c1ccc(-c2csnn2)cc1	-8.4%	-7.6%	4.8%	u	10µM*	-6.8%
COc1cccc(CNC(=O)CCn2cnc3ccccc3c2=O)c1	-4.6%[60.1 µM]	-7.3%	x	u	14.1µM*	-10.0%
Cc1ccc2nc(-c3ccc(NC(=O)CN4CCN(C(=O)c5ccco5)CC4)cc3)sc2c1	44.7µM*	-3.2%	u	28.2µM*	31.6µM*	79.4µM*
SMILES	POLK inh	FEN1 inhibitor	WRN inhibitor	POLI inh	POLB inh	Pol eta inh
Cc1ccc(OCC(=O)Nc2nnc(SCc3cc(=O)c4ccccc4[nH]3)s2)cc1	-7.1%[60.1 µM]	-10.3%	x	-1.2%	0.1%	-3.3%
CC1=NN(c2ccc(C(=O)O)cc2)C(=O)CC1	0.8%	0.6%	-7.0%	41.4%	u	-15.7%
COCC(=O)N1CCC2(CC1)CCN(c1ncccn1)CC2	0.1%[60.1 µM]	x	x	x	x	x
CC(C)=CCc1c2c(c3occ(-c4ccc(O)cc4)c(=O)c3c1O)C=CC(C)(C)O2	u	-11.7%	-7.4%	17.6%	u	u
CN(C)c1ncc2nc(-c3cc(F)cc(F)c3)c(=O)n(C[C@H]3CCCO3)c2n1	4.8%[60.1 µM]	x	x	x	x	x
O=C(CSCC(=O)c1ccc([N+](=O)[O-])cc1)c1ccc([N+](=O)[O-])cc1	x	x	-9.2%	x	x	x
O=C(Nc1ccc2nc(-c3ccco3)c(-c3ccco3)nc2c1)N1CCCCCC1	7.08µM*	50.1µM*	12.6µM*	3.16µM*	2.24µM*	10µM*
C#CCOCCOCCOCCNc1nc(N2CCN(C(=O)Cn3cc(CCCN=C(N)N)nn3)CC2)nc(N2CCN(C(=O)Cn3cc(CCCN=C(N)N)nn3)CC2)n1	x	x	x	x	1.58µM*	x
CCOC(=O)c1c2c([nH]c(=S)c1C#N)CCCC2	-17.1%	-7.3%	-27.4%	u	u	79.4µM*
O=C(Nc1cccc([N+](=O)[O-])c1)c1ccc2c(c1)C(=O)N(c1ccccn1)C2=O	-11.2%	-31.4%	-18.2%	-13.4%	44.7µM*	-20.1%
Cn1cccc1Cc1nnc(SCC(=O)NCc2ccco2)n1CCc1ccccc1	u	0.3%	u	22.4µM*	u	-29.4%
COc1[nH]c(/N=C/c2ccccc2)c(C#N)c1C#N	u	50.1µM*!	-34.1%	79.4µM*	89.1µM*	-6.8%
O=C(COc1ccccc1)Nc1sc2c(c1C(=O)Nc1ccccc1)CCCCC2	u	7.4%	x	u	17.8µM*	79.4µM*
CC(=O)N1CCc2c(sc(NC(=O)C3CC3)c2-c2nc3ccccc3s2)C1	-19.1%	u	-13.6%	47.8%	24.4%	25.1µM*
O=S(=O)(Nc1nc2ccccc2nc1Nc1ccc2c(c1)OCCO2)c1cccs1	-42.3%	-10.7%	u	u	17.8µM*	u
COc1ccc(CN(C)CC(=O)Nc2sc3c(c2C#N)CCC3)c(OC)c1	-13.2%	-11.6%	0.0%[57.1 µM]	32.1%	20µM*	-25.7%
O=C(Nc1ccc(Cl)c(C(F)(F)F)c1)c1cc2nc(-c3ccc4c(c3)OCO4)cc(C(F)(F)F)n2n1	-0.4%	-7.7%	x	19.6%	-10.7%	-14.9%
COC(=O)CC1C(C)(C)C(O)C2CC3=C4C=C(OC)OC(c5ccoc5)[C@]4(C)CCC3[C@@]1(C)C2=O (stereo partly specified)	-10.1%[60.1 µM]	x	x	x	x	x
O=C(NCc1ccco1)c1ccc(Cl)c(S(=O)(=O)N2CCCC2)c1	-28.1%	14.0%	-16.1%	35.5µM*	x	u
Cc1c(C(=O)O)cccc1-c1ccc(/C=N/Nc2ccc(Br)cc2)o1	-34.5%	-1.0%	u	u	u	22.4µM*
COCCCNC(=S)Nc1cccc2ncccc12	-13.8%	-10.0%	-22.3%	5.62µM*	2.5%	1.0%
